# PubChem BioAssay
# Activity calls are given as the source filed them.
# How the values were obtained:
# [1] = tested on: PRMT1 (protein arginine N-methyltransferase 1); experiment: small molecules binding arginine methyltransferase PRMT1 – biochemical, small-molecule microarray, 635 nm fluorescence, primary screen (AID 1088); details: higher = more signal;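 note: binding of Prmt1 protein to compounds spotted on small-molecule microarray slides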
# [2] = growth effects on S. cerevisiae YJM789 – YJM789 clinical isolate, OD600, 24 h, basal, primary screen (AID 1089); details: higher = more signal, called active from +8 up or from −8 down;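 note: growth of clinical yeast isolate S. cerevisiae YJM 789 seeded 1000 cells per well; test concentration not given here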
# [3] = S. pombe growth modifiers, basal conditions – strain 972, OD600, 24 h, no modulator, primary screen (AID 1090);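 note: basal condition with compound alone and no growth modifier present; test concentration not given here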; details: S. pombe 972 growth, higher = more signal, called active from +8 up or from −8 down
# [4] = budding yeast growth modifiers under rapamycin – strain BY4716, OD600, 96 h, primary screen (AID 1091); note: test concentration not given here; details: S. cerevisiae BY4716 + rapamycin, higher = more signal, called active from +8 up or from −8 down
# [5] = target: Torsin-1A-interacting protein 2 (Homo sapiens) (UniProt Q8NFQ8); experiment: small molecules binding lysate-expressed LULL1 – cell lysate, human LULL1 lysate, 635/667 nm fluorescence, primary screen (AID 1092); details: small-molecule microarray, hLULL1 lysate binding, 635 nm fluorescence; higher = more signal;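 note: probe is lysate of COS7 cells overexpressing human LULL1; score merges per-feature 667 nm fluorescence with signal-to-noise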
# [6] = optical density change of DRC41 E. coli – strain DRC41, OD650, 24 h, E. coli filamentation project, primary screen (AID 1093);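 note: MC1000 strain lacking acrAB efflux and sulA so SOS filamentation is blocked; test concentration not given here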; details: E. coli DRC41 growth, higher = more signal, called active from +8 up or from −8 down
# [7] = probe aLefty2 binding to arrayed compounds – biochemical, biotinylated probe, 635/667 nm fluorescence, primary screen (AID 1094); details: small-molecule microarray, higher = more signal;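 note: score merges spot fluorescence near 667 nm with spot signal-to-noise ratio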
# [8] = tested on: Noggin (protein binding on small-molecule microarray); experiment: small molecules binding Noggin protein – biochemical, 635/667 nm fluorescence, primary screen (AID 1095); details: 635 nm fluorescence, higher = more signal;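 note: score merges 667 nm feature fluorescence with signal to noise over triplicate slides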
# [9] = target: Neurogenic locus notch homolog protein 3 (Homo sapiens) (UniProt Q9UM47); experiment: small molecules binding NOTCH3 protein – biochemical, 635/667 nm fluorescence, primary screen (AID 1096); details: small-molecule microarray, 635 nm fluorescence, higher = more signal
# [10] = probe aEGFR binding to arrayed compounds – biochemical, biotinylated probe, 635/667 nm fluorescence, primary screen (AID 1097); details: small-molecule microarray, higher = more signal;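 note: probe is a biotinylated anti-EGFR antibody binding compounds printed on slides; score combines fluorescence near 667 nm and signal to noise of each spot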
# [11] = tested on: Plasmodium falciparum Sir2 (PF13_0152, Sir2A); experiment: Plasmodium falciparum Sir2A binding compounds – biochemical, small-molecule microarray, 635 nm fluorescence, primary screen (AID 1098); details: fluorescence 635 nm, higher = more signal;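 note: score merges spot fluorescence intensity with its signal-to-noise ratio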
# [12] = probe aDKK1 binding to arrayed compounds – biochemical, biotinylated probe, 635/667 nm fluorescence, primary screen (AID 1099); details: small-molecule microarray, higher = more signal;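 note: score merges 667nm spot fluorescence with signal to noise across triplicate slides; reference of the scale not given here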
# [13] = probe aCHRDL2 binding to arrayed compounds – biochemical, biotinylated probe, 635/667 nm fluorescence, primary screen (AID 1100); details: small-molecule microarray, higher = more signal
# [14] = change in splice reporter luminescence, either direction, cell-based, HEK293, spliceosome inhibition project, primary screen (AID 1101); details: HEK293 splicing luciferase reporter, 24 h, higher = more signal, called active from +8 up or from −8 down;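 note: HEK293 cells carrying a splicing-competent luciferase reporter gene; test concentration not given here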
# [15] = target: Fibroblast growth factor 10 (Homo sapiens) (UniProt O15520); experiment: compounds binding fibroblast growth factor 10 – biochemical, small-molecule microarray, 635 nm fluorescence, primary screen (AID 1102); details: FGF10 binding, fluorescence 635 nm, higher = more signal
# [16] = tested on: glycogen synthase kinase-3 (GSK3A per assay name; protocol says GSK3B); experiment: compounds binding glycogen synthase kinase-3 – biochemical, small-molecule microarray, 635 nm fluorescence, GSK3A, primary screen (AID 1103); details: fluorescence 635 nm, higher = more signal; note: the record names both GSK3A and GSK3B
# [17] = target: Epidermal growth factor receptor (Homo sapiens) (UniProt P00533); experiment: compounds binding epidermal growth factor receptor – biochemical, small-molecule microarray, 635 nm fluorescence, primary screen (AID 1104); details: EGFR binding, higher = more signal;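 note: score merges 667 nm emission intensity with spot signal to noise over triplicate slides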
# [18] = target: Follistatin-related protein 3 (Homo sapiens) (UniProt O95633); experiment: compounds binding follistatin-related protein 3 – biochemical, small-molecule microarray, 635 nm fluorescence, primary screen (AID 1105); details: FSTL3 binding, higher = more signal;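 note: score merges emission near 667 nm and signal to noise per printed spot across three slides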
# [19] = target: Dickkopf-related protein 1 (Homo sapiens) (UniProt O94907); experiment: small molecules binding DKK1 protein – biochemical, small-molecule microarray, 635 nm fluorescence scan, primary screen (AID 1106); details: higher = more signal;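 note: score merges emission near 667 nm with signal to noise over three replicate slides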
# [20] = tested on: Inhibin beta A chain (activin A); experiment: small molecules binding activin A – biochemical, small-molecule microarray, 635 nm fluorescence scan, primary screen (AID 1107); details: INHBA, higher = more signal;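 note: mouse activin A protein probed at 4.33 µg/mL on printed slides; score merges bound-protein fluorescence near 667 nm with spot signal-to-noise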
# Chain of Dickkopf-related protein 1 (Homo sapiens) (O94907 whole entry, looked up): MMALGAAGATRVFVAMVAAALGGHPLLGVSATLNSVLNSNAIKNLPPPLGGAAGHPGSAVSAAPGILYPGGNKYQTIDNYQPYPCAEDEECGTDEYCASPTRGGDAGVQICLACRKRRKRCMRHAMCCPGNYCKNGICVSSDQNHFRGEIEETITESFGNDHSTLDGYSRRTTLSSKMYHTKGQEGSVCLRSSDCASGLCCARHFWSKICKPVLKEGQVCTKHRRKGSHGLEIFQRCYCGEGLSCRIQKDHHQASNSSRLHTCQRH
# Chain of Fibroblast growth factor 10 (Homo sapiens) (O15520 whole entry, looked up): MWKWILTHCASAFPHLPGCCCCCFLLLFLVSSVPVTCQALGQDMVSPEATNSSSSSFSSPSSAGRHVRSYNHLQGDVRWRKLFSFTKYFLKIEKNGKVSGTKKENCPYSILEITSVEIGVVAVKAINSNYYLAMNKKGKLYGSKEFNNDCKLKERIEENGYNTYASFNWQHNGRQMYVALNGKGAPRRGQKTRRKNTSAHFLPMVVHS
# Chain of Neurogenic locus notch homolog protein 3 (Homo sapiens) (Q9UM47 whole entry, looked up): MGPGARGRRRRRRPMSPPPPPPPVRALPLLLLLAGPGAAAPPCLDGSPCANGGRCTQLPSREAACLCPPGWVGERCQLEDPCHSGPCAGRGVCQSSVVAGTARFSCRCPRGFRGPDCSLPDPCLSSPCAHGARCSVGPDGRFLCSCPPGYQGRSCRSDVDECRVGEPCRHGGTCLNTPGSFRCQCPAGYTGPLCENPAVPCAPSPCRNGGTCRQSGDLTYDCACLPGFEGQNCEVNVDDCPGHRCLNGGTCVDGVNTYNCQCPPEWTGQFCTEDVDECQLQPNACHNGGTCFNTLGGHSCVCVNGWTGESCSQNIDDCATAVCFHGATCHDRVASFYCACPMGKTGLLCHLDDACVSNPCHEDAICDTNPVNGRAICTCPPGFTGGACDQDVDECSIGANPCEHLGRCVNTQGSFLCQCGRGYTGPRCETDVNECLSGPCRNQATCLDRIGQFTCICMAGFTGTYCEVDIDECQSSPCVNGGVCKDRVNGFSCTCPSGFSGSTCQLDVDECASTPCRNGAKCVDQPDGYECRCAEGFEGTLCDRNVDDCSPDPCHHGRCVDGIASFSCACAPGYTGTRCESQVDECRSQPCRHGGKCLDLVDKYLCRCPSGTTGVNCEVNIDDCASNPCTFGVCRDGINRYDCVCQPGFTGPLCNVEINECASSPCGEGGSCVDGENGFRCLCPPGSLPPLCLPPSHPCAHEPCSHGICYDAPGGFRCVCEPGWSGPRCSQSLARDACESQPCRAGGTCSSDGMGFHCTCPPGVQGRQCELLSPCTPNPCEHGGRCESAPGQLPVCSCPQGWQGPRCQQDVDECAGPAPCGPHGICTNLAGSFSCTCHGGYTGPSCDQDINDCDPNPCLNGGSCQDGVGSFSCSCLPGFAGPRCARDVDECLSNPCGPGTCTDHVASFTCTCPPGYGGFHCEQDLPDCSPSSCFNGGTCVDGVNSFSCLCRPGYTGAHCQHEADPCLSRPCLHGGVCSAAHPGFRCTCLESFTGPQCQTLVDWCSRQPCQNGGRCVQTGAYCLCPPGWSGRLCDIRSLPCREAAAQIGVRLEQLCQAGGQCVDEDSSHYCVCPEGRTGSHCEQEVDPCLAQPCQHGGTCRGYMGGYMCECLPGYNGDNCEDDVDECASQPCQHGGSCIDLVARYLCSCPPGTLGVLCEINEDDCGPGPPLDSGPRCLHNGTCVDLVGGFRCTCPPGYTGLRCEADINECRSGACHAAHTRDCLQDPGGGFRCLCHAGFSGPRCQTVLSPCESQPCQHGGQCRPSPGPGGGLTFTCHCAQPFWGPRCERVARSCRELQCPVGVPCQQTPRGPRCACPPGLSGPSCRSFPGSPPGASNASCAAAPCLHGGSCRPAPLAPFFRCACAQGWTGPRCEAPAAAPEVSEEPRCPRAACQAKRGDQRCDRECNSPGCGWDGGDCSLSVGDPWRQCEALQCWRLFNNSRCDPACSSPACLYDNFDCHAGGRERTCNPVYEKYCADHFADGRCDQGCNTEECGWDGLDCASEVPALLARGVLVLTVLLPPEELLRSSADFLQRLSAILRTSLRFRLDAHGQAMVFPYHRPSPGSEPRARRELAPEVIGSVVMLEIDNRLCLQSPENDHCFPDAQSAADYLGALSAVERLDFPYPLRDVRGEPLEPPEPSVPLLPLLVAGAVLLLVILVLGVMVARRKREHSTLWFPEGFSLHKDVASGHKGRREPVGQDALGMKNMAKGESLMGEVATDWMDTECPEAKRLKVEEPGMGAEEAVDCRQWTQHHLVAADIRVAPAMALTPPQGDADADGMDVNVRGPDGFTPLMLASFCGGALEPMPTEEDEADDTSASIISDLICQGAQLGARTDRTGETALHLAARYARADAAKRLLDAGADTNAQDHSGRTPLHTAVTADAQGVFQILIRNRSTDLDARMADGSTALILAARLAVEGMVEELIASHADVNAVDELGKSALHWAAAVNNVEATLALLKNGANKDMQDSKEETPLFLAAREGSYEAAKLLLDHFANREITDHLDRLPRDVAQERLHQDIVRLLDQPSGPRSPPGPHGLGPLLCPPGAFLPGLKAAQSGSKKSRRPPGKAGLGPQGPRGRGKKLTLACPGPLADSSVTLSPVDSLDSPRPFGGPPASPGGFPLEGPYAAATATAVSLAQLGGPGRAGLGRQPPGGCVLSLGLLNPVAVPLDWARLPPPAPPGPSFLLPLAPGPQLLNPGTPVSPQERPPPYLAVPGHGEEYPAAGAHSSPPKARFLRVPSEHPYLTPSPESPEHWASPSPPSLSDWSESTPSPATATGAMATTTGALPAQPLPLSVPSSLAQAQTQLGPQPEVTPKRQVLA
# Chain of Epidermal growth factor receptor (Homo sapiens) (P00533 whole entry, looked up): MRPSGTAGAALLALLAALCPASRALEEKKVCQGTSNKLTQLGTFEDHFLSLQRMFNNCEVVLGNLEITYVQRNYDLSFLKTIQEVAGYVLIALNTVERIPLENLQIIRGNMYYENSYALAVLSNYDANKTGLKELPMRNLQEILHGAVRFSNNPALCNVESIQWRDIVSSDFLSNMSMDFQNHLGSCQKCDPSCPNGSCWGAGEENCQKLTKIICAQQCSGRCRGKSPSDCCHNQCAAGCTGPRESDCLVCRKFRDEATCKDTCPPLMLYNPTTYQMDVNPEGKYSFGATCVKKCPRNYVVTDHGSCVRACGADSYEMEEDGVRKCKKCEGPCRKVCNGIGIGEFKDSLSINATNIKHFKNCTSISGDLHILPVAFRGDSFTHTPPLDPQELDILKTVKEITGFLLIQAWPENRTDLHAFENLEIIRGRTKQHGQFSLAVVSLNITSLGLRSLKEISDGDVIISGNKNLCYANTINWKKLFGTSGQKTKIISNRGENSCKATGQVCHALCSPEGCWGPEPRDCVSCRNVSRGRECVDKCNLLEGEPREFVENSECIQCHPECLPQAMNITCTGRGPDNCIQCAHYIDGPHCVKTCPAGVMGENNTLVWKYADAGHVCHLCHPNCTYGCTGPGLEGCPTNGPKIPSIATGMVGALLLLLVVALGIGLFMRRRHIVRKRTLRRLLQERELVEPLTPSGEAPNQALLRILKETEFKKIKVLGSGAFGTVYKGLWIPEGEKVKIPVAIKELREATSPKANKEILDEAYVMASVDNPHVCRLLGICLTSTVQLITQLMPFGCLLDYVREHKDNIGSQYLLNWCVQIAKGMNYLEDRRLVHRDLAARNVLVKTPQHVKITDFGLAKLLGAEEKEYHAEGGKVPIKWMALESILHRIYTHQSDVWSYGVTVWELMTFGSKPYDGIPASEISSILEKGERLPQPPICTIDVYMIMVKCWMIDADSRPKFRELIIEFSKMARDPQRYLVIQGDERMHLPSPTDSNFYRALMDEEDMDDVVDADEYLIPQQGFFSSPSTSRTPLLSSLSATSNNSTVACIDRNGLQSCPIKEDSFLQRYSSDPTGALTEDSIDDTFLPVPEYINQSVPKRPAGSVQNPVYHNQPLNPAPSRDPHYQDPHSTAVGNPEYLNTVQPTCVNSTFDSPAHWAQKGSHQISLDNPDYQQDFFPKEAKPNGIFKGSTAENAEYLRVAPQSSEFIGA
# Chain of Follistatin-related protein 3 (Homo sapiens) (O95633 whole entry, looked up): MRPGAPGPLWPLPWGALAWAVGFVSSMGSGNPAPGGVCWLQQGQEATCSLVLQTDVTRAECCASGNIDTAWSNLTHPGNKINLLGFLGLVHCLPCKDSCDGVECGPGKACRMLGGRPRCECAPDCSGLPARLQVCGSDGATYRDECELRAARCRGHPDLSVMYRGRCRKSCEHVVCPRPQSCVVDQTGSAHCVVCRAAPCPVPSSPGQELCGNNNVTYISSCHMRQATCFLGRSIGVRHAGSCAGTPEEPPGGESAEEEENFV
# Chain of Torsin-1A-interacting protein 2 (Homo sapiens) (Q8NFQ8 whole entry, looked up): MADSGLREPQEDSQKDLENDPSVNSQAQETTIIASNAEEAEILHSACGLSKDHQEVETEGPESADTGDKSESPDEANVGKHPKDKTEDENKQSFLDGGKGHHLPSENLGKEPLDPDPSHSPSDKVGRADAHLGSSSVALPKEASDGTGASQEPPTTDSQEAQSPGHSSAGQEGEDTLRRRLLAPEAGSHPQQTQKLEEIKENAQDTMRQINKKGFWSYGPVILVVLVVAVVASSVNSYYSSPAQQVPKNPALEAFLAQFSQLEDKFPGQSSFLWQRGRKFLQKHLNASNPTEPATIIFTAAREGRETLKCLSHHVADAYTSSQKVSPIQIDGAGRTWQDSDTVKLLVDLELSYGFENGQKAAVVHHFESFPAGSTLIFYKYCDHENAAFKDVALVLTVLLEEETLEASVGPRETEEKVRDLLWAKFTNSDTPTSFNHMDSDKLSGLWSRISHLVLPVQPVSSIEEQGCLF
structure (smiles),measurement,setting,value
CC[C@@H](c1ccccc1)n1c(=O)n2n(c1=O)[C@H]1[C@H](O)[C@@H]3O[C@@H]3C(=NOC[C@@H](O)COCc3ccco3)[C@H]1CC2,composite z-score,[1],-0.862
same,z-score,[2],-0.697 (inactive)
same,z-score,[3],-0.552 (inactive)
same,z-score,[4],-0.624 (inactive)
same,composite z-score,[5],-1.1
same,z-score,[6],0.568 (inactive)
same,composite z-score,[7],-0.215
same,composite z-score,[8],0.0447
same,composite z-score,[9],-0.979
same,composite z-score,[10],-0.185
same,composite z-score,[11],1.27
same,composite z-score,[12],-0.455
same,composite z-score,[13],-0.773
same,z-score,[14],3.16 (inactive)
same,composite z-score,[15],0.145
same,composite z-score,[16],-0.693
same,composite z-score,[17],-0.264
same,composite z-score,[18],-0.378
same,composite z-score,[19],0.239
same,composite z-score,[20],1.09
CC(C)CON=C1C[C@@H](O)[C@@H](O)[C@@H]2[C@@H]3C(=O)N(C[C@@H]4CCCO4)C(=O)[C@@H]3CC[C@@H]12,composite z-score,[1],0.242
same,z-score,[2],-1.49 (inactive)
same,z-score,[3],0.283 (inactive)
same,z-score,[4],-0.625 (inactive)
same,composite z-score,[5],1.38
same,z-score,[6],1.27 (inactive)
same,composite z-score,[7],-0.209
same,composite z-score,[8],0.262
same,composite z-score,[9],-0.435
same,composite z-score,[10],-0.22
same,composite z-score,[11],0.0599
same,composite z-score,[12],0.52
same,composite z-score,[13],0.0562
same,z-score,[14],0.926 (inactive)
same,composite z-score,[15],-0.231
same,composite z-score,[16],-0.622
same,composite z-score,[17],-0.151
same,composite z-score,[18],-0.336
same,composite z-score,[19],-0.554
same,composite z-score,[20],-0.148
COc1cccc([C@H]2Oc3ccc(OC)cc3C(=NO[C@@H](C)c3cn([C@H](CO)Cc4ccccc4)nn3)[C@@H]2O)c1,composite z-score,[1],0.0733
same,z-score,[2],0.401 (inactive)
same,z-score,[3],0.0329 (inactive)
same,z-score,[4],0.0485 (inactive)
same,composite z-score,[5],-0.123
same,z-score,[6],-0.486 (inactive)
same,composite z-score,[7],-0.21
same,composite z-score,[8],-0.335
same,composite z-score,[9],-0.367
same,composite z-score,[10],-0.18
same,composite z-score,[11],0.482
same,composite z-score,[12],-0.268
same,composite z-score,[13],-0.303
same,z-score,[14],-0.0241 (inactive)
same,composite z-score,[15],0.167
same,composite z-score,[16],-0.58
same,composite z-score,[17],-0.0558
same,composite z-score,[18],-0.201
same,composite z-score,[19],0.113
same,composite z-score,[20],0.176
C[C@@H]1C=CCC(=O)OC[C@H]2O[C@@H](C=C[C@@H]2O)[C@H](C)C=CCC(=O)OC1,composite z-score,[1],1.55
same,z-score,[2],-2.12 (inactive)
same,z-score,[3],-1.24 (inactive)
same,z-score,[4],-0.618 (inactive)
same,composite z-score,[5],-1.24
same,z-score,[6],-0.293 (inactive)
same,composite z-score,[7],-0.254
same,composite z-score,[8],1.86
same,composite z-score,[9],0.595
same,composite z-score,[10],-0.0455
same,composite z-score,[11],1.29
same,composite z-score,[12],-0.594
same,composite z-score,[13],-1.55
same,z-score,[14],-0.813 (inactive)
same,composite z-score,[15],1.1
same,composite z-score,[16],0.963
same,composite z-score,[17],1.23
same,composite z-score,[18],1.59
same,composite z-score,[19],1.53
same,composite z-score,[20],1.91
COC(=O)[C@@H]1CC[C@H](C)[C@@H](c2ccc(C)cc2)N1C(=O)c1ccc(C=NO[C@H](C)c2cn([C@@H]3COC[C@H]3O)nn2)cc1,composite z-score,[1],1.12
same,z-score,[2],0.524 (inactive)
same,z-score,[3],-0.0358 (inactive)
same,z-score,[4],0.726 (inactive)
same,composite z-score,[5],2.06
same,z-score,[6],1.67 (inactive)
same,composite z-score,[7],-0.138
same,composite z-score,[8],0.258
same,composite z-score,[9],1.09
same,composite z-score,[10],0.212
same,composite z-score,[11],0.266
same,composite z-score,[12],-0.132
same,composite z-score,[13],-0.369
same,z-score,[14],0.0134 (inactive)
same,composite z-score,[15],0.718
same,composite z-score,[16],0.891
same,composite z-score,[17],0.67
same,composite z-score,[18],0.66
same,composite z-score,[19],0.831
same,composite z-score,[20],-1.14
